Growth data for eight compounds are collected here from PubChem BioAssay (NCI).

Holding throughout (assay): NCI-60 one-dose screen, 48 h (100 = growth as untreated, 0 = no growth, -100 = all killed)
Holding throughout (conditions): 10 µM unless noted

Assay [1] concerns SR leukemia.
For assay [2], the system named is RPMI-8226 leukemia.
Assay [3] deals with OVCAR-8 ovarian.
Assay [4] has as its system OVCAR-5 ovarian.
For assay [5], the system named is OVCAR-4 ovarian.
Assay [6] deals with SK-OV-3 ovarian.
Assay [7] has as its system IGROV1 ovarian.
In assay [8] the test system is OVCAR-3 ovarian.
For assay [9], the system named is HS 578T breast.
The test system of assay [10] is NCI/ADR-RES ovarian.
Assay [11] relates to T-47D breast.
Assay [12] concerns BT-549 breast.
Assay [13] has as its system MDA-MB-435 melanoma.
In assay [14] the test system is SW-620 colon.
For assay [15], the system named is MCF7 breast.
Assay [16] relates to HCT-116 colon.
The test system of assay [17] is HCC-2998 colon.
Assay [18] has as its system KM12 colon.

Compounds without any hit were thinned out: in the full panel of roughly 83,000, 20% have a hit.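 A percent growth of 40 corresponds to 60% growth inhibition; 0 means no net growth; -100 means all cells died. Active threshold: below 10.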 Unmarked numbers belong to inactive results. Active and inactive are the calls of the source.

For `CC(C)=CCC[C@](C)(O)[C@H]1CC[C@]2(C)[C@@H]1CC[C@@H]1[C@@]3(C)C/C(=C/c4cccc([N+](=O)[O-])c4)C(=O)C(C)(C)[C@@H]3CC[C@]12C`, the growth is 72.7% in [1]; 59.9% in assay [2]; 77.5% in assay [3]; 94.1% in assay [4]; 82.5% in [5]; 109% in [6]. For the same compound, the growth is 107% in assay [7]; 89.7% in assay [8]; 93.3% in assay [9]; 101% in assay [10]; 60.2% in assay [11]; 97.1% in [12]. The growth was 94.2% in assay [13]; 72.6% in assay [14]; 72.8% in assay [15]; 51.5% in assay [16]; 85.7% in assay [17]; 86% in assay [18].

Consider `Cn1c(=O)c2c(nc(Br)n2CC(=O)Nc2ccc(F)cc2)n(C)c1=O`, for which the growth in assay [1] is 89.2%; in assay [2], 79.1%; in assay [3], 103%; in assay [4], 103%; in assay [5], 120%; in assay [6] it was 102%. For the same compound, the growth was 107% in assay [7]; 114% in assay [8]; 100% in assay [9]; 102% in assay [10]; 87.2% in assay [11]; 101% in assay [12]. The growth in assay [13] is 112%; in assay [14], 105%; in assay [15] it was 99.2%; in assay [16], 84.5%; in [17] it was 114%; in assay [18] it was 101%.

As to `Nc1ccccc1NC(=O)c1ccc(CN2CCC/C(=C\c3ccccn3)C2=O)cc1`, the growth was 14.1% in assay [1]; 11.8% in assay [2]; 26.4% in [3]; 20.9% in assay [4]; 47.6% in assay [5]; 48.2% in [6]. Moreover, the growth in assay [7] is 21.2%; in assay [8], 27.6%; in assay [9], 36.2%; in assay [10], 28.7%; in assay [11] it was 8.73% (active); in assay [12], 52.9%. Also, the growth is -42.7% (active) in [13]; 12.3% in assay [14]; 6.01% (active) in assay [15]; 5.7% (active) in assay [16]; 31.5% in assay [17]; 25.2% in assay [18].

As to `CCCCC[C@H]1CC=C2C(=O)C=C[C@@H]2CC=CCCCC(=O)O[C@@H](CCCCC)CC=C2C(=O)C=C[C@@H]2CC=CCCCC(=O)O[C@@H](CCCCC)CC=C2C(=O)C=C[C@@H]2CC=CCCCC(=O)O1`, the growth in assay [1] was -6.53% [8.75 µM] (active); in assay [2], -9.62% [8.75 µM] (active); in assay [3], 12.2% [8.75 µM]; in assay [4] it was -23.7% [8.75 µM] (active); in assay [5], 22.4% [8.75 µM]; in [6], 36.7% [8.75 µM]. Moreover, the growth in assay [7] was -46.1% [8.75 µM] (active); in [8], -54.2% [8.75 µM] (active); in [9], 40.2% [8.75 µM]; in assay [10], 49.8% [8.75 µM]; in assay [11], -10.2% [8.75 µM] (active); in assay [12], -37.7% [8.75 µM] (active). Also, the growth in assay [13] is -31.8% [8.75 µM] (active); in assay [14], 2.25% [8.75 µM] (active); in assay [15], 5.55% [8.75 µM] (active); in assay [16] it was -89.8% [8.75 µM] (active); in [17] it was -38.7% [8.75 µM] (active); in [18] it was -41% [8.75 µM] (active).

On to `O=C1OC(c2ccc(Cl)c(Cl)c2)=C/C1=C/c1cccc([N+](=O)[O-])c1`, for which the growth is 117% in [1]; 99% in assay [2]; 99.4% in [3]; 96.1% in [4]; 116% in assay [5]; 96.5% in [6]. The growth was 81.8% in assay [7]; 111% in assay [8]; 97.7% in assay [9]; 104% in assay [10]; 96.7% in assay [11]; 111% in assay [12]. The growth in assay [13] was 104%; in assay [14] it was 102%; in [15], 101%; in assay [16], 86.5%; in [17] it was 103%; in assay [18], 104%.

Consider `C=C(C)[C@@H]1CC[C@]2(/C=N/Nc3ccncc3)CC[C@]3(C)[C@H](CC[C@@H]4[C@@]5(C)CCCNC(C)(C)[C@@H]5CC[C@]43C)[C@@H]12`, for which the growth in [1] was 17.9%; in assay [2] it was 28.7%; in assay [3] it was 95.2%; in assay [4], 105%; in [5], 89.9%; in assay [6] it was 113%. For the same compound, the growth in [7] was 96.4%; in assay [8], 84.5%; in assay [9] it was 83.2%; in assay [10], 94.5%; in [11], 64.5%; in assay [12], 77.2%. Further, the growth in assay [13] was 86.7%; in assay [14], 41.4%; in [15], 63.2%; in assay [16], 43.8%; in assay [17], 71.3%; in [18], 82.1%.

`Cn1cc(-c2csc(-c3cn(CCNC(=O)OC(C)(C)C)c4ccccc34)n2)c2cccnc21`: the growth in assay [1] is 75.6%; in assay [2] it was 42.1%; in assay [3], 45%; in [4], 115%; in assay [5] it was 49.2%; in assay [6], 94.9%. The growth in [7] was 64.7%; in assay [8], 86.3%; in assay [9], 82.1%; in assay [10], 56%; in [11], -1.03% (active); in assay [12], 67.2%. In addition, the growth in assay [13] was 74.5%; in assay [14] it was 92.4%; in [15] it was 39.4%; in assay [16] it was 81.1%; in [17], 95.8%; in [18], 59.2%.

Turning to `Clc1ccc(Cn2cc(-c3nc4ccc(Br)nc4n3Cc3ccc(Cl)cc3)c3cccnc32)cc1`, the growth in assay [1] is 61%; in [2] it was 67.6%; in assay [3], 77.2%; in [4], 96.9%; in [5] it was 87.6%; in assay [6], 80.9%. Besides, the growth is 77.3% in assay [7]; 93.5% in assay [8]; 92.7% in assay [9]; 90.8% in [10]; 34.7% in assay [11]; 82.4% in assay [12]. Further, the growth in [13] is 105%; in assay [14] it was 103%; in assay [15], 57.7%; in assay [16], 84.1%; in [17], 96.7%; in [18], 95.9%.
